Inconclusive results are not listed. Active and inactive are the calls of the source. The call rests on the fitted dose curve; in most records, active means well fitted curve in the direction sought with a large enough effect; inconclusive means small, poorly fitted or top-dose-only effect, or another doubt; inactive means no such curve, though single readings can be large; an effect the other way counts as inactive or inconclusive.
Key:
[1] = BET inhibitor-based combinations targeting novel dependencies in MECOM-rearranged (r) AML: OCI-AML3 cell line (AID 2202232); settings: CellTiter-Glo luminescence, 48 h; Potency: OCI-AML3 viability; series mostly up to 46 µM; further: nearly all actives have a fitted effect of over 35% in size
How it was run: (§1)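 Here, 11-point titrations of each agent were applied to 500 seeded cells and incubated 48 hr; CellTiter-Glo signal, scaled against DMSO and empty wells, was integrated as AUC, then Z-scored within the individual line.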

[2] = BET inhibitor-based combinations targeting novel dependencies in MECOM-rearranged (r) AML: MV-4-11 cell line (AID 2202233); settings: MV-4-11 AML viability, CellTiter-Glo luminescence, 48 h; series mostly up to 46 µM; further: nearly all actives have a fitted effect of over 45% in size
How it was run: (§2)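 Normalized to DMSO and empty-well controls, the luminescence data from CellTiter-Glo after 48 hr drug exposure were fitted across 11 concentrations. Reported metrics are area under the dose-response curve and its Z-transformed form.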

[3] = BET inhibitor-based combinations targeting novel dependencies in MECOM-rearranged (r) AML: UCSD-AML1 cell line (AID 2202235); settings: UCSD-AML1 AML cells viability, CellTiter-Glo, 48 h; series mostly up to 46 µM; further: nearly all actives have a fitted effect of over 40% in size
How it was run: as §2

[4] = BET inhibitor-based combinations targeting novel dependencies in MECOM-rearranged (r) AML: AML-191 cell line (AID 2202236; further: nearly all actives have a fitted effect of over 35% in size); settings: AML-191 viability, CellTiter-Glo luminescence, 48 h; series mostly up to 46 µM
How it was run: as §1

[5] = BET inhibitor-based combinations targeting novel dependencies in MECOM-rearranged (r) AML: AML-194 cell line (AID 2202237; further: nearly all actives have a fitted effect of over 40% in size); settings: AML-194 (MECOM-r AML) viability, CellTiter-Glo, 48 h; series mostly up to 46 µM
How it was run: as §1

[6] = BET inhibitor-based combinations targeting novel dependencies in MECOM-rearranged (r) AML: HNT-34 cell line (AID 2202234); settings: HNT-34 AML viability, CellTiter-Glo luminescence, 48 h; series mostly up to 46 µM; further: nearly all actives have a fitted effect of over 35% in size
How it was run: as §2
Potency means the concentration at half of the fitted maximal effect.

| SMILES | Potency [1] | Potency [2] | Potency [3] | Potency [4] | Potency [5] | Potency [6] |
| --- | --- | --- | --- | --- | --- | --- |
| c1ccc(-c2cc(CCC3CCNCC3)c3ccccc3n2)cc1 | 20.9 µM (active) | 20.9 µM (active) | 26.3 µM (active) | 20.9 µM (active) | 26.3 µM (active) |  |
| O=C(C[C@@H]1C/C=C\CCC(=O)O[C@H](c2ccccc2)CNC1=O)NCc1ccc(Cl)cc1 | inactive | inactive |  |  | inactive | inactive |
| Cn1cc(C2=C(c3cn(C)c4cc([N+](=O)[O-])ccc34)C(=O)NC2=O)c2ccccc21 | 0.662 µM (active) | 0.833 µM (active) | 0.833 µM (active) | 0.662 µM (active) | 0.417 µM (active) |  |
| CN1CCN(Cc2ccc(Nc3ncc(Cl)c(Nc4ccccc4S(=O)(=O)N(C)C)n3)cc2)CC1 | 0.191 µM (active) | 0.0539 µM (active) |  | 0.152 µM (active) | 0.215 µM (active) | 0.108 µM (active) |
| Cc1ccc(-n2nc(C(C)(C)C)cc2NC(=O)NCc2cc(F)ccc2Oc2ccc3c(cnn3CCO)c2)cc1 | 14.8 µM (active) | 18.6 µM (active) |  | 18.6 µM (active) | 16.6 µM (active) | 0.296 µM (active) |
| N#C/C(=C(/N)Sc1ccc(N)cc1)c1ccccc1C(F)(F)F | 7.42 µM (active) | 18.6 µM (active) |  | 5.9 µM (active) | 16.6 µM (active) |  |
| CN(C)CCOc1ccc(-c2nc(-c3ccc4c(c3)CC/C4=N\O)c(-c3ccncc3)[nH]2)cc1 | 5.9 µM (active) | 16.6 µM (active) |  | 16.6 µM (active) | 20.9 µM (active) | 14.8 µM (active) |
| Nc1ncc(C(=O)NC2CN(C(=O)C3CC3)C2)c2ccc(-c3cccc(F)c3)nc12 | 7.42 µM (active) | 10.5 µM (active) | 23.5 µM (active) |  | inactive |  |
| C=CC(=O)Nc1cc2c(Nc3ccc(F)c(Cl)c3)ncnc2cc1C#CC(C)(C)N1CCN(C)CC1 | 2.63 µM (active) | 0.742 µM (active) |  | 4.68 µM (active) | 4.68 µM (active) | 3.72 µM (active) |
| C[C@H]1C[C@@H](n2c(Nc3ccc(OC(F)(F)F)cc3)nc3cc(CCC(=O)O)ccc32)CC(C)(C)C1 | 20.9 µM (active) | 20.9 µM (active) |  | 26.3 µM (active) |  |  |
| CCN(CC)C(=S)SSC(=S)N(CC)CC | 0.332 µM (active) | 0.263 µM (active) |  | 0.296 µM (active) | 0.296 µM (active) | 0.332 µM (active) |
| COc1cc(C(=O)NC(N)=Nc2ccc(C)c(NC(=O)c3ccc(-c4ccccc4)cc3)c2)cc(OC)c1OC | 18.6 µM (active) | 18.6 µM (active) |  | 18.6 µM (active) | 23.5 µM (active) | 18.6 µM (active) |
| COc1cccc(-c2c(C)n(Cc3c(F)cccc3C(F)(F)F)c(=O)n(C[C@H](NCCCC(=O)O)c3ccccc3)c2=O)c1F | 7.42 µM (active) | inactive | inactive |  |  |  |
| N#Cc1cc2cc(CN3CCC(Nc4ncnc5sc(CC(F)(F)F)cc45)CC3)c(O)cc2n1Cc1cn[nH]c1 | 18.6 µM (active) | 5.9 µM (active) |  |  | 26.3 µM (active) | 23.5 µM (active) |
| COc1ccc(-c2oc3ncnc(N)c3c2-c2ccc(NC(=O)Nc3cc(C(F)(F)F)ccc3F)cc2)cc1 | 10.5 µM (active) | 0.372 µM (active) |  | 8.33 µM (active) | 7.42 µM (active) | 7.42 µM (active) |
| CC(=O)N1CCC(Nc2cc(C(=O)NC[C@H](O)CN3CCc4ccccc4C3)ncn2)CC1 | 0.0042 µM (active) | 0.0417 µM (active) |  |  | inactive | inactive |
| Nc1nc(-c2nn(Cc3ccccc3F)c3ncccc23)ncc1C1CC1 | 5.9 µM (active) | 1.18 µM (active) | 14.8 µM (active) |  |  |  |
| CCc1ccc(N(CC(C)C)S(=O)(=O)c2ccc(OCC3CCOCC3)c(CO)c2)cc1 | 14.8 µM (active) | 18.6 µM (active) | inactive |  |  |  |
| CNc1nc(-c2ccc3c(N)n[nH]c3c2)cc(N2C[C@@H](C(=O)NC3CCCCC3)CC[C@H]2C)n1 | 5.9 µM (active) | 14.8 µM (active) | 0.742 µM (active) | 23.5 µM (active) |  |  |
| CC(C)Oc1ccc(C(=O)N[C@H](CNC(=O)CN(C)C)Cc2ccc(-c3cn4cccc([C@H](C)O)c4n3)cc2)cc1Cl | 0.263 µM (active) | 0.166 µM (active) | 0.332 µM (active) | 0.263 µM (active) | 0.332 µM (active) |  |
| CC(C)n1cc(-c2ccc3c(c2)N(C)CC3)c2c(NS(=O)(=O)c3ccn(C)n3)ccnc21 | inactive | inactive | inactive |  | inactive |  |
| Cc1cccc(/C=N/Nc2cc(N3CCOCC3)nc(OCCc3ccccn3)n2)c1 |  | 7.42 µM (active) |  |  |  |  |
| CN[C@@H](C)C(=O)N[C@H](C(=O)N1CCC[C@H]1C(=O)Nc1snnc1-c1ccccc1)C1CCCCC1 | inactive |  |  |  | 3.32 µM (active) |  |
| CO[C@H]1C[C@@H]2CC[C@@H](C)[C@@](O)(O2)C(=O)C(=O)N2CCCC[C@H]2C(=O)O[C@H]([C@H](C)C[C@@H]2CC[C@@H](OCCO)[C@H](OC)C2)CC(=O)[C@H](C)/C=C(/C)[C@@H](O)[C@@H](OC)C(=O)[C@H](C)C[C@H](C)/C=C\C=CC=C1C |  | 13.2 µM (active) |  |  |  |  |
| COC(=O)N[C@H](C(=O)N1CCC[C@H]1c1ncc(-c2ccc(-c3ccc(-c4cnc([C@@H]5CCCN5C(=O)[C@@H](NC(=O)OC)C(C)C)[nH]4)cc3)cc2)[nH]1)C(C)C | inactive |  | inactive |  |  |  |

| SMILES | Potency [1] | Potency [2] | Potency [3] | Potency [4] | Potency [5] | Potency [6] |
| --- | --- | --- | --- | --- | --- | --- |
| COC(=O)C1=C(C)NC(c2ncc(F)cc2F)=N[C@H]1c1ccc(F)cc1Cl |  | 18.6 µM (active) |  |  |  | 16.6 µM (active) |
| CO[C@H]1/C=C/O[C@@]2(C)Oc3c(C)c(O)c4c(O)c(c(/C=N\N5CCN(C6CCCC6)CC5)c(O)c4c3C2=O)NC(=O)/C(C)=C\C=C\[C@H](C)[C@H](O)[C@@H](C)[C@@H](O)[C@@H](C)[C@H](OC(C)=O)[C@@H]1C |  | 23.5 µM (active) |  |  |  |  |
| C/C(O)=C(\C#N)C(=O)Nc1ccc(C(F)(F)F)cc1 | 9.34 µM (active) |  | inactive |  |  | 14.8 µM (active) |
| COc1cc(NCc2ccc3nc(N)nc(N)c3c2C)cc(OC)c1OC |  | 5.9 µM (active) |  |  |  |  |
| C=C[C@@H]1CN2CCC1C[C@H]2[C@H](O)c1ccnc2ccc(OC)cc12 (some centres undefined) | 20.9 µM (active) | 16.6 µM (active) |  | inactive | inactive |  |
| COc1ccc(COc2ccc(Cc3cnc(N)nc3N)cc2OC)cc1 |  | inactive |  |  |  |  |
| COC1=C(OC)C(=O)C(CCCCCCCCCCO)=C(C)C1=O | 16.6 µM (active) |  |  | 18.6 µM (active) |  |  |
| Cc1cc(C)c(S(=O)(=O)N(CCc2cccc(Br)c2)Cc2ccc(-c3cccc(S(C)(=O)=O)c3)cc2)c(C)c1 | inactive |  |  | inactive | inactive |  |
| CNC(=O)[C@H]1O[C@@H](n2cnc3c(NCc4cccc(I)c4)nc(Cl)nc32)[C@H](O)[C@@H]1O | inactive |  | inactive | inactive |  |  |
| CN1CCN(C(=O)c2ccc(-c3ccc4c(C=O)c(O)ccc4c3)s2)CC1 | 26.3 µM (active) |  |  |  |  | 16.6 µM (active) |
| CCNc1cc(NC2CCC(O)CC2)nc(Nc2ccc3c(ccn3Cc3ccccc3)c2)n1 (centres undefined) | inactive |  |  | inactive |  | inactive |
| CC(=O)Nc1ccc(C(=O)NC(C)(C)C)cc1 | inactive |  | inactive | inactive | inactive | inactive |
| CC1(C)CCC2(CC1)N[C@@H](C(=O)N[C@@H]1CC[C@@H](C(N)=O)OC1)[C@H](c1ccnc(Cl)c1F)[C@]21C(=O)Nc2cc(Cl)ccc21 | 0.715 µM (active) |  | 0.201 µM (active) | 0.358 µM (active) | 0.637 µM (active) | 0.16 µM (active) |
| Clc1ccc(COC(Cn2ccnc2)c2ccc(Cl)cc2Cl)cc1 (centres undefined) |  | 20.9 µM (active) |  |  |  |  |
| Cc1c(NC(=O)c2cc(C(N)=O)nc3cc(F)ccc23)c(C(F)(F)F)nn1Cc1ccc(C(C)(C)C)cc1 | 23.5 µM (active) |  |  | 16.6 µM (active) |  |  |
| CN1CCN(c2nc(C3=C(c4c[nH]c5ccccc45)C(=O)NC3=O)c3ccccc3n2)CC1 |  | 1.86 µM (active) |  |  |  |  |
| CCN1C(=O)N2Cc3cc(OC)cc(OC)c3[C@@H](C)C=C2C12CCN(Cc1cc(C)cc(C)c1)CC2 |  | 29.5 µM (active) |  |  |  | 23.5 µM (active) |
| NC(=O)c1cccc2c(NC(CN3CCC3)c3ccc(Cl)c(C(F)(F)F)c3)ncnc12 (centres undefined) | 1.48 µM (active) |  |  | 20.9 µM (active) | 16.6 µM (active) |  |
| NS(=O)(=O)c1ccc(NC(=S)N2CCN(C/C=C/c3ccccc3)CC2)cc1 | 20.9 µM (active) |  | inactive |  | inactive | 18.6 µM (active) |
| CC(C)n1cnc2c(NCCCCCCNC(=O)OC(C)(C)C)nc(NCCO)nc21 |  | 16.6 µM (active) |  |  |  |  |
| C[C@@H]1CC[C@@]2(OC1)OC1CC3C4CC=C5CC(O)CCC5(C)C4CCC3(C)C1[C@@H]2C (some centres undefined) |  | inactive |  |  |  |  |
| O=C(NCc1ccncc1)C12C[C@H]3C[C@@H](C1)CC(c1ccc(Cl)cc1)(C3)C2 | 20.9 µM (active) |  | inactive |  |  |  |
| O=c1cc(-c2ccc(O)c(O)c2)oc2cc(O)cc(O)c12 |  | 8.33 µM (active) |  |  |  |  |
| Cn1cc(-c2cc(Oc3cc(F)c(NC(=O)C4(C(=O)Nc5ccccc5)CC4)cc3F)ccn2)cn1 |  | 0.742 µM (active) |  |  |  | 5.25 µM (active) |
| C=CC(=O)N1CCC[C@H](n2c(=O)n(-c3ccc(Oc4ccccc4)cc3)c3c(N)ncnc32)C1 | inactive |  | inactive |  |  | 16.6 µM (active) |

Reference: PubChem BioAssay (NCATS)
